Measurements taken from PubChem BioAssay (Tox21).
Inconclusive results are not listed. Entries that show only a call come without a potency. Activity calls are given as the source filed them. Calls follow the shape of the full dose curve.

molecular target: Acetylcholinesterase (Homo sapiens) (UniProt P22303); experiment: Acetylcholinesterase (AChE) small molecule antagonists: fluorescence cell-based qHTS assay (AID 1347398); details: SH-SY5Y cells; Potency: AChE activity; outcome: AChE activity; series mostly up to 115 µM; also: nearly all actives have a fitted effect of over 50% in size
Summary of the method: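 Using neuroblastoma SH-SY5Y cells as the enzyme source, test chemicals are preincubated 30 min at 37 C; AChE-driven acetylthiocholine cleavage is then quantified by thiocholine-dependent Thiolite Green fluorescence after 40 min at room temperature.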

Chain of Acetylcholinesterase (Homo sapiens) (P22303 whole entry, looked up): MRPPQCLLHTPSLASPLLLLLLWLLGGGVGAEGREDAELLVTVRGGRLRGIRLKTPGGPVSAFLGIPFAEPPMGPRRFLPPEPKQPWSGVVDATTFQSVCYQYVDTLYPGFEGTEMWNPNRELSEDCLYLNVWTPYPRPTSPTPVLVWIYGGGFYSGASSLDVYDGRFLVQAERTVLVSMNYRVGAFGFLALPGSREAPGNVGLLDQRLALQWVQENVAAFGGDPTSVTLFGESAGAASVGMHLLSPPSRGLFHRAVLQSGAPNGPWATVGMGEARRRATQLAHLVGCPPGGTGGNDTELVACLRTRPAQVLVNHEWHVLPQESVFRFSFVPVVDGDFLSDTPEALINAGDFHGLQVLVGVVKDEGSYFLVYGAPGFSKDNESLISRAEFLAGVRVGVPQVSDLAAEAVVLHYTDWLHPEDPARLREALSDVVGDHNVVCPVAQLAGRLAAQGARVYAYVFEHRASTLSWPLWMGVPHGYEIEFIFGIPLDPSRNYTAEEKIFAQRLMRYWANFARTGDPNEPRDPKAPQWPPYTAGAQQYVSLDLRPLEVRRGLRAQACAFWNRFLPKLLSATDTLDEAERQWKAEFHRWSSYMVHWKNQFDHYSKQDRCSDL

Structure (SMILES)	Potency
CC(=O)NCCCCCC(=O)O	inactive
CCOC(=O)NNc1nncc2ccccc12	inactive
CC(C)(C)CC(C)(C)N	inactive
c1ccc2scnc2c1	inactive
CCCCOc1cc(C(=O)NCCN(CC)CC)c2ccccc2n1	inactive
Clc1ccc2c(c1)Nc1ccccc1S2	inactive
O=c1c(-c2ccc(O)cc2)coc2cc(O)ccc12	inactive
O=C1CCC(C2CCCCC2)CC1	inactive
CC(C)(C)c1cc(CCC(=O)OCC(COC(=O)CCc2cc(C(C)(C)C)c(O)c(C(C)(C)C)c2)(COC(=O)CCc2cc(C(C)(C)C)c(O)c(C(C)(C)C)c2)COC(=O)CCc2cc(C(C)(C)C)c(O)c(C(C)(C)C)c2)cc(C(C)(C)C)c1O	inactive
C=C1[C@H]2CC[C@@H]3[C@H]2C(C)(C)CCC[C@]13C	inactive
CC(C)(CO)C(O)C(=O)NCCCO (stereo unspecified)	inactive
CCOC(=O)c1ccc(C)cc1	inactive
C[C@]12C=CC(=O)C=C1[C@@H](F)C[C@@H]1[C@@H]2[C@@H](O)C[C@@]2(C)[C@H]1CC[C@]2(O)C(=O)CO	inactive
COc1cccc(OC)c1O	inactive
C=C(C)C(=O)OCCOc1ccccc1	inactive
Nc1nc2ccc(OC(F)(F)F)cc2s1	inactive
C/C=C(/C(=C/C)c1ccc(O)cc1)c1ccc(O)cc1	inactive
Cc1ccsc1C(=CCCN1CCC[C@@H](C(=O)O)C1)c1sccc1C	inactive
CCN(C=O)CC	inactive
CC1=C(CC(=O)O)c2cc(F)ccc2/C1=C\c1ccc(S(C)=O)cc1 (stereo unspecified)	inactive
O=C(O)CCCCCCC(=O)O	inactive
